# PubChem BioAssay (NCI)
# Compounds without any hit were thinned out: in the full panel of roughly 83,000, 20% have a hit.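 Note: values are percent growth. 100 is the growth of untreated cells, values between 100 and 0 indicate rising inhibition; between -100 and 0 indicates cell death.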 The source made the active and inactive calls.
# System: ACHN renal
# Test: NCI-60 one-dose screen, 48 h (100 = growth as untreated, 0 = no growth, -100 = all killed)
# Conditions: 10 µM unless noted
# Protocol: Growth inhibition of the ACHN human tumor cell line is measured as a screen for anti-cancer activity. Cells are grown in 96 well plates and exposed to the test compound for 48 hours. Compounds are tested at a single concentration, which is 10^-5 M for most compounds. The reported endpoint is percent growth (GI% or GIPRCNT), where numbers from 0 - 100% represent growth inhibition, and numbers from -100% - 0 represent cell death. For example, a value of 40 represents 60% growth inhibition. A value of 0 means no net growth occurred over the course of the experiment. A value of -40 indicates 40% of cells at the beginning of the experiment died by the end of the experiment. A value of -100 means all cells are dead at the end of the experiment.
# NCI-60 Human Tumor Cell Lines Screen was performed using the standard one-dose NCI protocol, which is described in more detail at https://dtp.cancer.gov/discovery_development/nci-60/default.htm.
# Compounds with GIPRCNT values below 10 were considered active. Activity score was based on GIPRCNT using the following formula: […]
# Score is 0 for GIPRCNT values of 100 or above, 50 for GIPRCNT values of 0, and 100 for GIPRCNT values of -100.
row,Compound,growth
1,CCN1C(=O)/C(=c2\sc3n(c2=O)NC2C(N=3)N(CC)C(=O)N2CC)c2ccccc21 (stereo not given),49.3% (inactive)
2,COc1cc2nc(-c3ccc(-c4nn[nH]n4)cc3)[nH]c(=O)c2cc1OC,111% (inactive)
3,O=C(CSc1nc2sc3c(c2c(=O)n1Cc1ccccc1)CCCC3)N1CCN(c2ccccc2)CC1,104% (inactive)
4,COc1cc(Nc2cc(O)c3c(=O)cc(-c4ccccc4)oc3c2)cc(OC)c1,48.3% (inactive)
5,Fc1ccc2nc3c(cc2c1)CSc1nnc(-c2ccc[nH]c2=S)n1N3,94% (inactive)
6,CCCCCCCCOC(=O)c1ccc(O)c(OC)c1,103% (inactive)
7,CN1CCN(C(=O)OCc2nc3c(N4CCOCC4)nc(-c4ccccc4)nc3n2C)CC1,-100% (active)
8,COc1ccc(CNCCN2C(=O)c3ccc4c5c(ccc(c35)C2=O)C(=O)N(CCNCc2ccc(OC)cc2)C4=O)cc1,-74.3% (active)
9,O=C1Nc2cc(-c3ccncc3)ccc2/C1=C/c1ccc[nH]1,54% (inactive)
10,C[C@@H]1CN(Cc2ccc(/C=C/c3n[nH]c4ccc5nc(-c6cn[nH]c6C(F)(F)F)c6c(c5c34)CCCC6)cc2)C[C@H](C)O1,10.8% (inactive)
11,COc1ccc(-c2nc(N/N=C/c3ccco3)nc(N3CCOCC3)c2C#N)cc1,78.3% (inactive)
12,COC(=O)Nc1ccc(NC(=O)OC)cc1,115% (inactive)
13,CC1(c2ccccc2)NC(=O)N(CC(=O)Nc2cccc(I)c2)C1=O (stereo not given),91.4% (inactive)
14,Cc1ccc(C2CC(c3cccc(Nc4ccncc4)c3)=NN2c2cc(Cl)cc(Cl)c2)cc1 (stereo not given),-61.9% (active)
15,COc1cccc(C(Cc2ccccc2)Nc2ccccc2)c1OC (stereo not given),106% (inactive)
16,COc1ccccc1/C=C1\Oc2cc(OCCCN3CCCC3)ccc2C1=O,97.4% (inactive)
17,N#Cc1c(NC(=O)c2cccc(Br)c2)sc2c1CCCC2,75.6% (inactive)
18,CCN(CC)CCSCCCNc1c(C)cnc2cc(Cl)ccc12,94.6% (inactive)
19,CC(C)Sc1nc(NN)c(C#N)c(-c2ccccc2)n1,93% (inactive)
20,COc1cc(C(=O)/C=C/c2c(C)n([O-])c3ccc(Cl)cc3[n+]2=O)cc(OC)c1OC,53.5% (inactive)

row,Compound,growth
1,CC1(C)CN(c2cnc(C(=O)Nc3cc(F)cc4cccnc34)cn2)CCN1,31.3% (inactive)
2,COc1ccc(NC(=O)c2sc3nc(C)c(C(O)c4ccc(OC)cc4)cc3c2N)cc1 (stereo not given),36.3% (inactive)
3,COc1ccc(CNC(=O)COc2ccc(/C=N/Nc3nc4ccccc4s3)cc2)cc1,8.13% (active)
4,Nc1c(C(=O)Nc2ccc(Cl)cc2)cc(-c2nc3ccccc3s2)c(=O)n1NS(=O)(=O)c1ccc(Cl)cc1,103% (inactive)
5,O=S(=O)(c1ccc(N/N=C\c2ccccc2)cc1)c1ccc(N/N=C/c2ccccc2)cc1,57.4% (inactive)
6,CCCCCCc1nc2nc(Cl)c(Cl)nc2[nH]1,67.4% (inactive)
7,C#CC(=O)Nc1cccc(Nc2nc3c(c(NCc4ccccc4)n2)CCCC3)c1,-93.5% (active)
8,COc1ccccc1OCC(=O)N1CCCCCC1,105% (inactive)
9,CCCCCCCCN1C(=O)/C(=c2\sc3n(c2=O)C2C(NN=3)N(CC)C(=O)N2CC)c2ccccc21 (stereo not given),73.8% (inactive)
10,C=Cc1cc[n+](CCCCCCCCCCCC)cc1,108% (inactive)
11,COc1ccc(C2=NN(C(C)=O)C(c3cn(Cc4ccc(Cl)cc4)c4ccccc34)C2)cc1 (stereo not given),74.5% (inactive)
12,CC(=O)OC1CCC2(C)C(CCC3C4CC=C(C(C)=O)C4(C)OC(=O)CC32)C1 (stereo not given),7.04% (active)
13,COc1ccc(-c2nc(SC(C)C)nc(NNC(N)=O)c2C#N)cc1,90.1% (inactive)
14,O=C(Nc1nc2ccc(C(=O)N3CCN(c4ccc(Cl)c(Cl)c4)CC3)cc2s1)c1ccc(NCCc2ccccc2)c([N+](=O)[O-])c1,101% (inactive)
15,COc1ccc(-c2ncc(-c3ccccc3)[nH]2)cc1OC,111% (inactive)
16,Fc1ccc(C2CC(c3cccc(Nc4ccncc4)c3)=NN2c2ccccc2)cc1 (stereo not given),75.3% (inactive)
17,COc1cccc(/C=C2\COc3ccc(-c4ccccc4)cc3C2=O)c1,46.8% (inactive)
18,COc1cccc(NC(=O)c2cccc(-c3cc(=O)c4c(OC)c(OC)c(OC)cc4o3)c2)c1,62.5% (inactive)
19,COc1ccc(-c2cnc(N)nc2-c2ccc(OC)cc2O)cc1,87.9% (inactive)
20,CCOc1cc(CNc2ccc(N3CCOCC3)c(C(=O)O)c2)ccc1OC,108% (inactive)
